From PubChem BioAssay AID624414 (National Center for Advancing Translational Sciences (NCATS), 2012)
Out of some 410,000 compounds screened, about 480 (0.12%) were called active. The entries come from a sample that favours actives as a whole. A number with no mark means an inactive call. Rule as the data show it: active = activation above about 50%; inconclusive = mostly about 30% to 49%; inactive = weaker than that.

Biological target: Mucolipin-1 (Homo sapiens) (UniProt Q9GZU1)
Assay: qHTS for Agonists of the Human Mucolipin Transient Receptor Potential 1 (TRPML1); also: 0% is about no effect
Settings: TRPML1-expressing cells, Ca2+ dye fluorescence, FDSS; stronger effect = higher value
Excerpt: Mutations of human Mucolipin transient receptor potential 1 (TRPML1) cause type IV mucolipidosis (ML4), a devastating neurodegenerative disease in young children. […] Currently, there is no treatment for ML4. […] Under physiological conditions, TRPMLs regulate membrane trafficking by transducing information about PI(3,5)P2 levels into changes in juxtaorganellar Ca2+, thereby triggering membrane fusion/fission events in the late endocytic pathways (endolysosomal trafficking). In addition, TRPML1 mediates release of Fe2+ from late endosomes and lysosomes, which is essential for cellular iron metabolism. Thus, impaired ion (Ca2+ and Fe2+) homeostasis underlies lysosomal dysfunction and ML4 phenotypes. In ML4 cells, the problem is twofold. First, defective Ca2+-dependent membrane trafficking due to TRPML1-deficiency causes accumulation of lipids and other bio-materials in the lysosome. The second strike comes from the lysosomal iron overload (due to impairment of TRPML1's Fe2+ conductivity), which converts the accumulated materials into the nondegradable (resistant to lysosomal degradation) lipofuscin (also called aging pigment) in the lysosome. Lipofuscin accumulation dramatically compromises the functions of lysosomes.
Niemann-Pick type C (NPC) disease is another lysosome storage disease (LSD) with severe neurodegeneration during the childhood. Currently, there is no cure for NPC. […] Thus, TRPML1 is likely to be an essential regulator of lysosome ion homeostasis. We specifically hypothesize that stimulating TRPML1's Fe2+/Ca2+ channel activity in the lysosome using synthetic agonists can alleviate neurodegeneration associated with ML4 or NPC.
To this end, a high throughput screen was developed in a miniaturized format to screen against the Molecular Libraries Small Molecule Repository (MLSMR) to find small molecules that act either as inhibitors or agonist against the TRPML1 channel.
NIH Chemical Genomics Center [NCGC]
NIH Molecular Libraries Probe Centers Network [MLPCN]
Assay Submitter (PI): Haoxing Xu, University of Michigan Ann Arbor
TRPML1-DL cells are dissociated from flasks, counted and, brought up to a density of 500,000 cells per mL of media containing a 1X Tet inducer. Using a Multidrop Combi, 3uL of this cell solution is dispensed to each well of a 1536 TC treated, black, clear bottom hi base plate for a final cell density of 1,500 cells per well. The assay plates are incubated overnight (approximately 16 hours) at 37 degrees C and 5% CO2. Using a Multidrop Combi, 2uL of ABD Ca8 no wash dye plus quencher is added to each well. The assay plates incubate at room temperature in the dark for 45-90 minutes. The assay plate is read on the FDSS using the following protocol: 10 second baseline read, 23nL of compounds and controls are added using 1536 pintool, agonist read for 110 seconds, 1 uL EC80 addition (4uM final 54-4 diluted in media), antagonist read for 110 seconds.

Chain of Mucolipin-1 (Homo sapiens) (Q9GZU1 whole entry, looked up): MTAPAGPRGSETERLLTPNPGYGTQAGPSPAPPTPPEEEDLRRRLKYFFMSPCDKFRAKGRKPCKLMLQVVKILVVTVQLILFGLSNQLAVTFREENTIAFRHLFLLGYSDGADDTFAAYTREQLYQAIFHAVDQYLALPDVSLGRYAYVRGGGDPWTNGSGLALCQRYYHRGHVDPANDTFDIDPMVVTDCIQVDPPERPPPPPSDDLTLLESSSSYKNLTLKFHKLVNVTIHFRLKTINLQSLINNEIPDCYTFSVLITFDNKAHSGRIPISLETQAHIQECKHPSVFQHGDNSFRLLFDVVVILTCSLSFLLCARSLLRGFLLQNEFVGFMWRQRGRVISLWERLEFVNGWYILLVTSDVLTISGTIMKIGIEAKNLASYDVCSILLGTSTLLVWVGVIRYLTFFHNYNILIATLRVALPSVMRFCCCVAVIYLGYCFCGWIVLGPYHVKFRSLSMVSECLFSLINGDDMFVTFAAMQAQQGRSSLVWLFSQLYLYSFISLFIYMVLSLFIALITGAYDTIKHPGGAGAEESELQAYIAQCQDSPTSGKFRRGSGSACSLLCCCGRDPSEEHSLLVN

Going from COc1cccc(-c2nnc3n(CCc4ccccc4)c(=O)c4ccccc4n23)c1O to CCC(=O)Nc1ccc(C)cc1-c1nc2ccccc2n(Cc2ccccc2)c1=O, the activation falls from 1.15% to 0.405%.

Going from CCOc1ccc(/C=C(\C#N)c2nc3ccccc3c(=O)[nH]2)cc1OC to CCOc1ccccc1NC(=O)Cn1nnc(C(=O)Nc2ccc(C)c(C)c2)c1N, the activation rises from 1.09% to 1.55%.

Compared with Cc1ccc2nc(CNC(=O)c3ccccc3)[nH]c2c1, CCOCCCNC(=O)c1ccc2nc(CCc3ccccc3)oc2c1 is higher in activation: 2.07% for the first, 2.82% for the second.

Going from N#Cc1ccc[n+](CC(=O)c2ccc(F)cc2)c1 to CC(OC(=O)Cc1ccc(F)cc1)C(=O)N1CCc2ccccc21 (stereo unspecified), the activation rises from 1.03% to 1.15%.

Compared with COC(=O)C(CC(C)C)NS(=O)(=O)c1cc(Br)ccc1Br (stereo unspecified), CC(C)(C)OC(=O)N(Cc1ccco1)S(=O)(=O)c1ccccc1Br is lower in activation: 1.9% for the first, 0.62% for the second.

Compared with OC(CBr)CN1CCCCC1 (stereo unspecified), CN(CC(=O)Nc1ccc(F)cc1)CC(=O)N1CCCCC1 is lower in activation: -0.38% for the first, -0.517% for the second.

First: Cc1cccc(N2CCN(C(=O)CCn3c(=O)c4cccn4c4cccnc43)CC2C)c1 (stereo unspecified)
Second: Cc1cccc(-n2c(=O)c3c(c4cc(C)ccc4n3C)n(CC(=O)Nc3ccccc3Cl)c2=O)c1
The activation of the first is lower: 0.62% for the first, 1.58% for the second.

First: C=CCNC(=O)c1ccc2nc(-c3ccco3)c(-c3ccco3)nc2c1
Second: COc1ccc(Cc2nc3ccc(C(=O)NCc4ccccc4Cl)cc3o2)cc1
The activation of the first is lower: -0.254% for the first, 0.91% for the second.

Compared with OC(CBr)C[n+]1cccc2cc(Br)ccc21 (stereo unspecified), Brc1cccc[n+]1Cc1cccc(C[n+]2ccccc2Br)c1 is lower in activation: 1.14% for the first, 0.0634% for the second.

First: Nc1ncnc2nnsc12
Second: SCc1nc2ccc(Cl)cc2[nH]1
The activation of the first is higher: 0.38% for the first, -0.507% for the second.

First: CN(C)c1ccc(/C=C/c2sc3ccccc3[n+]2CCCCBr)cc1
Second: CCCCCCCNc1ccc(/C=C/c2ccnc3ccccc23)cc1
The activation of the first is higher: 6.96% for the first, 6.43% for the second.

First: CCC(C(=O)Nc1cccc(Cl)c1C)n1nc(-c2ccc(C)cc2)ccc1=O (stereo unspecified)
Second: COc1ccc(CNc2nc(-c3ccc(Cl)cc3)nn2S(=O)(=O)c2ccc(C)cc2)cc1
The activation of the first is lower: 3.09% for the first, 3.68% for the second.

Going from S=c1[nH]c(=S)c2n[nH]nc2[nH]1 to COCCn1c(N)c(NCc2ccccc2)c(=O)[nH]c1=O, the activation rises from 0% to 1.47%.

First: CC(C)(C)c1ccc(C(=O)C[N+]2(C)CCCc3ccccc32)cc1 (stereo unspecified)
Second: CC(C)(C)n1ncc2c(=O)n(Cc3ccc(C(=O)c4ccccc4)cc3)cnc21
The activation of the first is lower: -0.62% for the first, 2.07% for the second.

First: O=C1O/C(=C\c2ccc(O)cc2)C(O)=C1c1ccc(O)cc1
Second: CS(=O)c1ccc(/C=C2\C=Cc3ccccc32)cc1 (stereo unspecified)
The activation of the first is higher: -0.353% for the first, -0.666% for the second.

First: COc1ccc(OC)c(NC(=O)CSC2=Nc3ccccc3C3=NC(CC(=O)NCc4ccc(F)cc4)C(=O)N23)c1 (stereo unspecified)
Second: O=C(CSc1nccn1Cc1ccc(Cl)cc1)NCc1ccccc1
The activation of the first is higher: 2.38% for the first, -1.21% for the second.

First: CCN1CCN(c2ncc3c(n2)CC(c2ccccc2O)CC3=O)CC1 (stereo unspecified)
Second: COc1cc([N+](=O)[O-])ccc1NC(=S)N1CCN(c2ccccn2)CC1
The activation of the first is lower: -0.182% for the first, 0.452% for the second.

Going from CCCS(=O)(=O)Nc1cccc(-c2cn3ccsc3n2)c1 to CC(=O)c1ccc(NS(=O)(=O)c2ccc(-c3cc(C)no3)s2)cc1, the activation rises from -0.225% to -0.182%.

First: CN(CCC#N)c1ccc(C=O)cc1
Second: CN(C)c1cccc2ccccc12
The activation of the first is higher: -0.222% for the first, -0.266% for the second.

Compared with Cc1nc(N2CCN(c3ccccn3)CC2)c2c(C)c(C(=O)Nc3ccc(F)c(Cl)c3)sc2n1, COc1ccc(Cl)cc1NC(=O)c1sc2nc3c(cc2c1N)CN(C)CC3 is higher in activation: -0.23% for the first, 1.12% for the second.

First: O=C(Nc1ccccc1)c1ccccc1OCc1ccccc1
Second: O=C(COc1ccccc1C(=O)Nc1ccccc1)Nc1cccc(F)c1
The activation of the first is higher: 0.0539% for the first, -0.0642% for the second.

First: COc1cc2nc(N3CCCN(C)CC3)nc(NC(C)C)c2cc1OC
Second: COc1cc(OC)c(OC)cc1/C=C1\C=Cc2ccccc21
The activation of the first is lower: -0.755% for the first, -0.666% for the second.

Going from O=C1CC(c2ccccc2)CC2=C1C(c1ccco1)n1nc(C(F)(F)F)nc1N2 (stereo unspecified) to CCN(CC)c1ccc(C2C(C(N)=O)=C(C)Nc3nc(SCc4ccccc4)nn32)cc1 (stereo unspecified), the activation rises from -1.28% to -0.404%.

Going from C=COC(=O)N1CCN(/[N+]([O-])=N/Oc2ccc([N+](=O)[O-])cc2[N+](=O)[O-])CC1 to COc1ccc(NC(=O)C2CCCN(S(=O)(=O)c3cccc4nonc34)C2)cc1Cl (stereo unspecified), the activation falls from 1.19% to 0.791%.

Going from COc1ccc(CN(Cc2ccccc2)C(=O)c2ccc(O)cc2)cc1COc1ccc(NC(C)=O)cc1 to CCOc1ccc(NC(=O)c2cnn(-c3ccccc3)c2-n2cccc2)cc1, the activation falls from 1.13% to -0.36%.

Compared with OC(Cc1ccc2ccccc2n1)c1ccc(Cl)c(Cl)c1 (stereo unspecified), Cc1ccc(-c2nc(=N)sn2Cc2ccccc2)cc1 is higher in activation: 0.0951% for the first, 0.856% for the second.

Compared with CCCOc1ccc(C2c3c(-c4ccccc4O)n[nH]c3C(=O)N2Cc2cccnc2)cc1 (stereo unspecified), Cc1cccc(NC(=O)COC(=O)c2ccccc2OCc2cccc(Br)c2)c1 is lower in activation: 1.02% for the first, -0.0809% for the second.

First: Cc1ccc(Cn2cnc3c(cnn3C(C)(C)C)c2=O)c(F)c1
Second: Cc1nn(CC(=O)O)c(=O)c2cc3cc(F)ccc3n12
The activation of the first is higher: 1.07% for the first, -0.613% for the second.

Compared with CN(C)c1ccc(NC(=O)CSc2nc(-c3ccco3)cc(C(F)(F)F)n2)cc1, O=C(Nc1ccccc1C(F)(F)F)c1nc(S(=O)(=O)Cc2ccccc2F)ncc1Cl is lower in activation: 0.776% for the first, 0.0634% for the second.

Going from CCN(CC)CCCC(C)Nc1ccnc2cc(Cl)ccc12 (stereo unspecified) to CCOc1cc2[nH]c(=O)n(Cc3ccc(C(=O)NCCN(CC)CC)cc3)c(=O)c2cc1OCC, the activation falls from 0.571% to -0.328%.

Compared with O=C(Nc1ccc(Cl)cc1)c1cnn2c1NC(=C1CC1)C=C2C(F)F, CC(C)(C)C1CCC(NC(=O)c2cnn3c2NC(=C2CC2)C=C3C(F)F)CC1 (stereo unspecified) is lower in activation: -0.513% for the first, -1.12% for the second.

Going from CCOC(=O)c1c(C)oc2ccc(N(C(=O)c3ccncc3)S(=O)(=O)c3ccc(CC)cc3)cc12 to CCN(CC)/[N+]([O-])=N/OCOC(=O)Cc1c(C)n(C(=O)c2ccc(Cl)cc2)c2ccc(OC)cc12, the activation rises from 0.815% to 1.25%.

Going from C/C(=N\NC(N)=S)c1ccncc1 to O=C(Nc1cccc2cccnc12)C(F)(F)F, the activation rises from 0% to 1.01%.

Going from COc1ccc(Br)cc1C1C2C=CCC(C)C2C(=O)N1Cc1ccccc1 (stereo unspecified) to COc1ccc(-c2ccc(C3C4C=CCCC4(C)C(=O)N3Cc3ccccc3)c(F)c2)cc1OC (stereo unspecified), the activation falls from 1.3% to 0.474%.

Compared with O=C(Cc1ccc(Cl)cc1)Nc1ccc2nn(-c3ccc(Cl)cc3)nc2c1, CC1CC(C)CN(c2oc(-c3ccc(OCc4ccc(Cl)cc4)cc3)nc2C#N)C1 (stereo unspecified) is higher in activation: -0.688% for the first, -0.254% for the second.

Compared with CCn1c2ccccc2c2cc(CN3CCN(Cc4cccc(Cl)c4)CC3)ccc21, O=C(c1ccc2c(c1)N(Cc1ccccc1)C(=O)c1ccccc1S2(=O)=O)N1CCC(Cc2ccccc2)CC1 is lower in activation: 1.83% for the first, 0.0562% for the second.

Compared with Cc1cccc(N2CCN(C(c3ccc(N(C)C)cc3)c3nnnn3C(C)(C)C)CC2)c1C (stereo unspecified), COc1ccccc1C(c1nnnn1CC1CCCO1)N1CCN(c2ccccc2)CC1 (stereo unspecified) is higher in activation: -0.374% for the first, 1.14% for the second.

Going from CC(C)OCCCn1c(SCC(=O)c2ccccc2)nc2c(sc3ccccc32)c1=O to COc1ccccc1CNc1nccn(-c2ccc(F)cc2)c1=O, the activation rises from 0.121% to 0.564%.

Compared with O=C(O)C1=C/C(=C/C=[N+]2c3cc(O)c(O[C@H]4OC(CO)[C@@H](O)[C@@H](O)[C@@H]4O)cc3C[C@@H]2C(=O)[O-])C[C@H](C(=O)O)N1 (stereo partly specified), CC(=O)Nc1ccc(S(=O)(=O)N2N=NC3C2C2CC4C3(CN(C(=O)OC(C)(C)C)S4(=O)=O)O2)cc1 (stereo unspecified) is higher in activation: -0.0321% for the first, 0.118% for the second.

Going from C/C=C/NNC(=O)Cc1ccc(OC)cc1 to NC(=O)Nc1ccc(/C=C/c2ccnc3ccccc23)cc1, the activation rises from -0.93% to -0.0317%.

Compound O=C1COc2ccc(-c3csc(-c4ccc(Cl)cc4)n3)cc2N1 has an activation of -0.602%.

For COc1ccc(/C=C(/NC(=O)c2ccc(C)cc2)c2nc3ccccc3[nH]2)cc1OC, the activation was 50.1% (active).
With COc1ccc(NC(=O)c2sc3nc(C)nc(N4CCN(c5ccccn5)CC4)c3c2C)c(OC)c1 the activation was 105% (active).
CN1C(=O)c2cccc3c(N)ccc(c23)C1=O was tested, and the activation was 85.5% (active).
With Cc1nn(C)cc1N1C(=O)c2cccc3c(N)ccc(c23)C1=O the activation was 66.8% (active).
In the case of CCN(CC)CCCC(C)n1c2nc(=O)[nH]c(=O)c-2nc2cc(Cl)ccc21 (stereo unspecified), the activation is reported as 82.9% (active).
CCN(CC)c1ccc2cc(C(N)=O)/c(=N\NC(=O)c3ccncc3)oc2c1 was tested, and the activation was 81% (active).
In the case of Cc1cccc(N2CCN(C(c3ccccc3)c3nnnn3CC3CCCO3)CC2)c1C (stereo unspecified), the activation is reported as 83.5% (active).
For Cc1cc(C)c(/C=C2\C(=O)Nc3ccccc32)[nH]1, the activation was 92% (active).
With CC(C(=O)N1CCc2ccccc21)N(C)CC(=O)Nc1ccc(F)cc1 (stereo unspecified) the activation was 51.7% (active).
With Cc1cc2nc3c(=O)n(Cc4ccccc4)c(=O)[nH]c3nc2cc1N the activation was 94.8% (active).
